High-throughput results as filed in PubChem BioAssay.
DRD3 agonist: qHTS of D3 Dopamine Receptor Agonist: qHTS; D(3) dopamine receptor (Homo sapiens), P35462; D3R DiscoveRx beta-arrestin cells, luminescence, 90 min; max activation, %; 0.58% of 410,000 active; AID 652048, 2013; in the data active = max activation above about 30%
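Cells at 1500/well, incubated overnight, then treated with pinned compounds (dopamine as control) for 90 min at 37 degrees C. DiscoveRx reagent added for 30 - 60 minutes at room temperature; luminescence read.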
D1 ag: Allosteric Agonists of the Human D1 Dopamine Receptor: qHTS. HEK293 T-REx D1 cells, calcium flux, agonist mode. AID 504660, 2011. D(1A) dopamine receptor (Homo sapiens), P21728. activation, % at 2 µM. 1% of 360,000 active; in the data active = activation above about 30%
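Agonism was scored from calcium flux recorded over 180 s (1 read/s) after pintool compound addition, following a 10-cycle baseline. Cells were inducible force-coupled HEK293 TREx D1, plated overnight at 30 C and loaded with no-wash calcium dye.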
D1 potentiator: Potentiators of Human D1 Dopamine Receptor: qHTS; potentiation, % at 10 µM; D(1A) dopamine receptor (Homo sapiens), P21728; 0.036% of 360,000 active; HEK293 TREx D1 cells, calcium flux, dopamine EC20 potentiation; in the data active = potentiation above about 30%
DRD3 antagonist: qHTS of D3 Dopamine Receptor Antagonist: qHTS; D(3) dopamine receptor (Homo sapiens), P35462; D3R cells, DiscoveRx beta-arrestin luminescence, antagonist mode; active compounds read low; max response, negative = inhibition, %; 2.5% of 360,000 active; AID 652054, 2013; in the data active = max response below about -50%; inconclusive = no clear call, values can overlap the other calls
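Cells expressing the human receptor were seeded at 1500 cells/well, incubated overnight at 37 degrees C in 5% CO2, then exposed to library compounds with dopamine controls for 90 minutes at 37 degrees C before luminescent detection.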
ERG Ets-DNA blk: qHTS for Small Molecule Inhibitors of the ERG Ets/DNA interaction | 0.028% of 370,000 active | Transcriptional regulator ERG (Homo sapiens), P11308 | fluorescence polarization, His-ERG Ets domain / labelled DNA | Potency, µM (top dose mostly 76.9 µM), usual class: inhibitors; active = well fitted inhibition curve with a large enough effect in the polarisation, with a control signal flat; inconclusive = small, poorly fitted or top-dose-only effect, or effect the other way, or a change in a side signal; inactive = no such curve, though single readings can be large or run the other way; the % refers to the polarisation;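 note: polarization taken with two DNA probes labelled with fluorescein and Texas red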
Target sequence (P11308 whole entry, looked up, the tested form may be a part): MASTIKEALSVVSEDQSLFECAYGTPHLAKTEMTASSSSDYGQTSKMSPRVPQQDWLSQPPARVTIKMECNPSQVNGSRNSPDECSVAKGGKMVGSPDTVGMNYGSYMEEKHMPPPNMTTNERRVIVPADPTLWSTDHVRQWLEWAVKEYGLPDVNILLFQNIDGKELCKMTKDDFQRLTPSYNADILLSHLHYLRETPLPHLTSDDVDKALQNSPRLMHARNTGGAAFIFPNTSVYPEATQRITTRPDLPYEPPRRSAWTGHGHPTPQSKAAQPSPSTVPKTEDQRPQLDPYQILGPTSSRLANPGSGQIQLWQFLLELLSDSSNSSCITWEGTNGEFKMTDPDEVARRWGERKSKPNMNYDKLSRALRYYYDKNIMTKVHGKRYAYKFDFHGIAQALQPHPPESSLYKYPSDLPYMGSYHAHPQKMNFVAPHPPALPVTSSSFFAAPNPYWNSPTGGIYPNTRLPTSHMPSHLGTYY
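His-tagged ERG Ets domain (1 uM in the protein solution; 300mM KCl, 50mM Tris-HCl, 1mM EDTA, 1mM DTT, pH 7.5) received compound, then a probe mix of 5 nM fluorescein-DNA and 100nM Texas-615-DNA. Fluorescence polarization was read for both dyes.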
D1 antag: Antagonist of Human D 1 Dopamine Receptor: qHTS; D(1A) dopamine receptor (Homo sapiens), P21728; HEK293 TREx D1 cells, calcium flux, dopamine EC80; active compounds read low; activity change, negative = inhibition, % at 10 µM; 3.2% of 360,000 active; AID 504652, 2011; in the data active = activity change below about -30%
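Using tetracycline-induced force-coupled D1 Hek293 cells and a calcium dye, signals were followed for 180 s after compound, then for 180 s after EC80 dopamine, to detect inhibitors.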
A number is an active result. An excerpt weighted towards active compounds, which were near 6.1% of everything screened.

Screening CNC(=O)c1c(NC(=O)c2ccc(S(=O)(=O)N3CCCC3)cc2)sc2c1CCN(C(C)C)C2 returned D1 ag 89, D1 potentiator inactive and D1 antag inactive.
`CN(C)c1ccc2nc3c(=O)[nH]c(=O)nc-3n(CC(O)C(O)C(O)CO)c2c1` (stereo unspecified) gave DRD3 agonist inactive, D1 ag 46, D1 potentiator inactive, DRD3 antagonist inconclusive, ERG Ets-DNA blk inactive and D1 antag inactive.
`C=CCN(C(=O)CNC(=O)c1ccco1)C(C(=O)NC1CCCCC1)c1ccc(OC)cc1OC` (stereo unspecified) gave DRD3 agonist inactive, D1 ag inactive, D1 potentiator inactive, DRD3 antagonist inactive, ERG Ets-DNA blk inactive and D1 antag inactive.
`CC(C)CCn1c(N)c(S(=O)(=O)c2cccs2)c2nc3ccccc3nc21` gave DRD3 agonist inactive, D1 ag inactive, D1 potentiator inactive, DRD3 antagonist -87, ERG Ets-DNA blk inactive and D1 antag inactive.
Screening COc1cccc(CN(C(=O)c2ccccc2)C2CCS(=O)(=O)C2)c1 (stereo unspecified) returned DRD3 agonist inactive, D1 ag inactive, D1 potentiator inactive, DRD3 antagonist inactive, ERG Ets-DNA blk inactive and D1 antag -35.
COc1ccc(NC(=O)CSc2nccn2Cc2ccc(F)cc2)c(OC)c1 was read as DRD3 agonist inactive, D1 ag inactive, D1 potentiator inactive, DRD3 antagonist inactive, ERG Ets-DNA blk inactive and D1 antag inactive.
CC(=O)Nc1cccc(-c2ccnc3c2CC(C(=O)NCCC(F)(F)F)O3)c1 (stereo unspecified) was read as DRD3 agonist inactive and DRD3 antagonist inactive.
Cc1cc2nc3c(=O)[nH]c(=S)[nH]c3nc2cc1NC(=O)C(F)(F)F was read as DRD3 agonist inactive, D1 ag 64, D1 potentiator inactive, DRD3 antagonist inactive, ERG Ets-DNA blk inconclusive and D1 antag inactive.
CCc1ccccc1NC(=O)c1cc(S(=O)(=O)N2CCc3ccccc32)ccc1F was read as DRD3 agonist inactive, D1 ag inactive, D1 potentiator inactive, ERG Ets-DNA blk inactive and D1 antag inactive.
OC[C@H]1O[C@@H](n2cnc3c2NC=NC[C@H]3O)C[C@@H]1O was read as DRD3 agonist 44.
For COc1ccc(CN2C(=O)C(C)Nc3ncnc(N4CCN(c5ccccc5)CC4)c32)cc1 (stereo unspecified) the results were DRD3 agonist inactive, DRD3 antagonist -69.9 and ERG Ets-DNA blk inactive.
`O=C(NCc1ccco1)c1cnn2cccnc12` gave DRD3 agonist inactive, D1 ag inactive, D1 potentiator inactive, DRD3 antagonist inactive, ERG Ets-DNA blk inactive and D1 antag inactive.
For COc1cccc(OCCNc2cc(N3CCCCC3)ccc2[N+](=O)[O-])c1 the results were DRD3 agonist inactive, D1 ag inactive, D1 potentiator inactive, DRD3 antagonist inactive, ERG Ets-DNA blk inactive and D1 antag inactive.
Clc1cccc(-c2nnc(CN3CCN(c4ccccn4)CC3)o2)c1 was read as DRD3 agonist 95, D1 ag inactive, D1 potentiator inactive, ERG Ets-DNA blk inactive and D1 antag inactive.
Screening Cc1ccc(C(=O)NCC(c2ccco2)N2CCc3ccccc32)cc1 (stereo unspecified) returned DRD3 agonist inactive, D1 ag inactive, D1 potentiator inactive, DRD3 antagonist inactive, ERG Ets-DNA blk inactive and D1 antag inactive.
Cc1ccc(C(=O)OCC(=O)N2CCCC2)cc1 was read as DRD3 agonist inactive, D1 ag inactive, D1 potentiator inactive, DRD3 antagonist inactive, ERG Ets-DNA blk inactive and D1 antag -56.
CC(C)c1ccc(NC(=O)NC2CC3CCC(C2)N3Cc2cccs2)cc1 (stereo unspecified) was read as DRD3 agonist inactive, D1 ag inactive, D1 potentiator inactive, DRD3 antagonist inconclusive, ERG Ets-DNA blk inactive and D1 antag inactive.
O=C(Nc1cccc(Cl)c1)NC1CC2CCC(C1)N2Cc1cccs1 (stereo unspecified) was read as DRD3 agonist inactive, D1 ag inactive, D1 potentiator inactive, DRD3 antagonist -98, ERG Ets-DNA blk inactive and D1 antag inactive.
`CCOC(=O)c1csc(NC(=O)CN2CCOCC2)n1` gave DRD3 agonist inactive, D1 ag inactive, D1 potentiator inactive, DRD3 antagonist inactive, ERG Ets-DNA blk inactive and D1 antag inactive.
Screening C=CCN(CC=C)Cc1cc(=O)oc2ccc3ccccc3c12 returned DRD3 agonist inactive and DRD3 antagonist inactive.
O=C(Oc1ccccc1)c1cccc(COC(=O)c2cnccn2)c1 was read as DRD3 agonist inactive, D1 ag inactive, D1 potentiator inactive, DRD3 antagonist inactive, ERG Ets-DNA blk inactive and D1 antag -59.
`COc1ccc([C@H]2CC(=O)C=C(c3ccc(OC(F)(F)F)cc3)C2)cc1` gave DRD3 agonist inactive, D1 ag inactive, D1 potentiator inactive, DRD3 antagonist inconclusive, ERG Ets-DNA blk inactive and D1 antag inactive.
Screening COc1cc(/C=N/NC(=O)c2sc3ccccc3c2Cl)ccc1OC(=O)c1ccc([N+](=O)[O-])cc1 returned DRD3 agonist inactive, D1 ag inactive, D1 potentiator inactive, DRD3 antagonist inactive, ERG Ets-DNA blk inactive and D1 antag -38.
Screening O=C(CCN1CCc2ccccc2C1)Nc1ccc2c(c1)OCO2 returned DRD3 agonist inactive, D1 ag inactive, D1 potentiator inactive, DRD3 antagonist -67, ERG Ets-DNA blk inactive and D1 antag inactive.
CC(C)(C)OC(=O)N(Cc1ccccc1)Cc1ccc(OCc2cccc(NC(=O)C3CC3)c2)cc1 was read as DRD3 agonist 65, DRD3 antagonist inactive and ERG Ets-DNA blk inactive.
For COc1ccc(C(=O)N2CCN(c3ccccc3OC)CC2)cc1 the results were DRD3 agonist inactive, D1 ag inactive, D1 potentiator inactive, DRD3 antagonist inactive, ERG Ets-DNA blk inactive and D1 antag inactive.
